The text below walks through data of PubChem BioAssay (NCI).

About 79,000 compounds went through this panel and 15% of them were active in at least one assay; those are over-represented in the sample as a whole. Unmarked numbers belong to inactive results. Calls of active or inactive are those of the source. No stated cut-off is given here; in the data, active means growth inhibition above about 70%; inactive means the rest.

Test [1] can be described thus: NCI Yeast Anticancer Drug Screen. Data for the rad50 strain (AID 155).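 Further: 0% = growth of vehicle-only cultures of the same strain.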 The following applies: S. cerevisiae rad50 strain growth inhibition; at 50.0 µM; hits give high values. The method, boiled down:
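Cells are treated with compound, grown, and their growth is then scored against vehicle-only cultures of the same repair-deficient yeast strain.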

Test [2] can be described thus: NCI Yeast Anticancer Drug Screen. Data for the mec2-1 strain (AID 157). As to conditions: S. cerevisiae mec2-1 strain, at 50.0 µM, hits give high values. A digest of the protocol:
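mec2-1 yeast strain, carrying an alteration in DNA damage repair or cell cycle control, was exposed to compounds; growth inhibition was measured relative to vehicle-treated controls.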

The nature of test [3]: NCI Yeast Anticancer Drug Screen. Data for the sgs1 mgt1 strain (AID 161).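 Further: 0% = growth of cultures given vehicle only.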 The following applies: S. cerevisiae sgs1 mgt1 strain, at 50.0 µM, hits give high values. The method, boiled down:
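Yeast cells carrying a defined DNA-repair defect were exposed to test compounds. Growth inhibition was measured relative to vehicle-treated controls.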

Test [4] can be described thus: NCI Yeast Anticancer Drug Screen. Data for the cln2 rad14 strain (AID 165).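 Further: 0% = growth equal to vehicle treated cultures.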 The following applies: S. cerevisiae cln2 rad14 strain, at 50.0 µM, hits give high values. A digest of the protocol: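 Yeast carrying cln2 and rad14 alterations (cell cycle control and DNA damage repair) were exposed to compounds. Growth inhibition was measured against vehicle-treated controls.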

Test [5] in a line: NCI Yeast Anticancer Drug Screen. Data for the bub3 strain (AID 167). As to conditions: S. cerevisiae bub3 mutant strain, at 50.0 µM, hits give high values. A digest of the protocol:
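Part of a panel of yeast mutants defective in DNA damage repair or cell cycle regulation. Each strain is grown with compound, and inhibition is calculated relative to solvent-treated cultures.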

The nature of test [6]: NCI Yeast Anticancer Drug Screen. Data for the mlh1 rad18 strain (AID 175). The following applies: S. cerevisiae mlh1 rad18 strain growth inhibition; at 50.0 µM; hits give high values. A digest of the protocol:
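Growth inhibition of the yeast strain was measured after compound exposure and expressed relative to vehicle-treated controls. The strain carries defined defects in DNA damage repair.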

Turning to `O=C(O)c1cc(-c2ccccc2Cl)nc2cc3ccccc3cc12`, the growth inhibition in test [1] is -14.4%; in test [2], -19.7%; in test [3] it was 4.45%; in test [4], 14.1%; in test [5] it was -6.05%; in test [6], 0.8%.
With `Nc1c(Cl)cc(C(=O)NC2CC2)cc1Cl`, the growth inhibition in test [1] is -13.1%; in test [2], -27.8%; in test [3], -11.2%; in test [4] it was -4.8%; in test [5], -26.6%; in test [6], -24.9%.
For the compound `COC(=O)C(CC1=C(O)Nc2ccccc2N1)/C(=N/NC(N)=O)C(=O)Nc1ccccc1C` (stereo unspecified), the growth inhibition was 11.4% in test [1]; 9% in test [2]; 13.6% in test [3]; -17.6% in test [4]; -5.5% in test [5]; -46.4% in test [6].
For the compound `O=C(NC(CCS(=O)(=O)n1ccnc1)C(=O)OCc1ccccc1)OCc1ccccc1` (stereo unspecified), the growth inhibition in test [1] is 12.7%; in test [2] it was -4.95%; in test [3] it was -18.2%; in test [4] it was 11.2%; in test [5], -4.7%; in test [6], 1.6%.
Regarding `Cc1nc2c(=O)[nH]c(=O)[nH]c2[nH]c1=O`, the growth inhibition was -20.4% in test [1]; -12.2% in test [2]; -24.6% in test [3]; -50.5% in test [4]; 2.55% in test [5]; -16.4% in test [6].
On to `O=S(=O)(Nc1cc(Cl)c(NS(=O)(=O)c2ccccc2)c(S(=O)(=O)c2ccccc2)c1Cl)c1ccccc1`, for which the growth inhibition was 58.2% in test [1]; 62.4% in test [2]; 73.5% (active) in test [3]; 71.8% (active) in test [4]; 65.3% in test [5]; 65% in test [6].
Turning to `COc1ccc(Cl)cc1[N+](=O)[O-]`, the growth inhibition was 27.6% in test [1]; 3.15% in test [2]; -3.85% in test [3]; 9.5% in test [4]; 13.6% in test [5]; 18.2% in test [6].
Turning to `Nc1[nH]c(=O)nc2c1cnn2Cc1ccccc1`, the growth inhibition is -0.75% in test [1]; -10.1% in test [2]; -14.2% in test [3]; -12.2% in test [4]; -2.7% in test [5]; -3.8% in test [6].
Turning to `NCCOc1ccccn1`, the growth inhibition is -1.7% in test [1]; -10.8% in test [2]; -0.6% in test [3]; -10.7% in test [4]; 1% in test [5]; -1.9% in test [6].
With `COc1nc2[nH]ccc2c(=O)n1C`, the growth inhibition in test [1] was -10.9%; in test [2], -20.1%; in test [3], -9.1%; in test [4] it was 10.3%; in test [5], -10.4%; in test [6] it was 17.4%.
As for `C#CCOCCC(C(=O)O)C(=O)O`, the growth inhibition is 9.9% in test [1]; 5.45% in test [2]; 8.6% in test [3]; -1.7% in test [4]; 11.9% in test [5]; 2.7% in test [6].
`Cc1ccc(NC(=O)CCC(CC(=O)C(C)(C)C)=NNC(=O)C(=O)NN)cc1C`: the growth inhibition is -25.8% in test [1]; -19.3% in test [2]; -19.4% in test [3]; -23.5% in test [4]; -7.4% in test [5]; -22.2% in test [6].
`COCCC(=O)SCc1ccccc1`: the growth inhibition is 9.55% in test [1]; -45.3% in test [2]; -9.2% in test [3]; -35.6% in test [4]; -16.5% in test [5]; 1% in test [6].
In the case of `CCCC(CCC)C(=O)OCC(=O)c1ccc(-c2ccccc2)cc1`, the growth inhibition was -1.4% in test [1]; -2.6% in test [2]; 5% in test [3]; -43.9% in test [4]; 2.7% in test [5]; -0.1% in test [6].
For `Cc1cccc(C)c1C`, the growth inhibition in test [1] is 4.8%; in test [2] it was -5%; in test [3], 9.85%; in test [4] it was -3.05%; in test [5], -0.65%; in test [6], -15.1%.
On to `O=[N+]([O-])c1nccn1CCC[n+]1cccc2ccccc21`, for which the growth inhibition was -38.6% in test [1]; -17.2% in test [2]; -14.2% in test [3]; -14.9% in test [4]; -19.9% in test [5]; -13.4% in test [6].
For the compound `O=C1OC2C(O)C3CC1C2O3` (stereo unspecified), the growth inhibition in test [1] is -8.15%; in test [2] it was -6.05%; in test [3] it was -5.5%; in test [4], -6.85%; in test [5], -2.25%; in test [6], 0.45%.
For `O=C(O)c1cccc(-n2cnc3c(=O)[nH]cnc32)c1`, the growth inhibition in test [1] is -0.25%; in test [2] it was -3.85%; in test [3] it was -5.85%; in test [4], -9.15%; in test [5] it was 8.6%; in test [6], -14.2%.
`c1ccc(CN2COc3ccc4c5c(ccc4c3C2)OCN(Cc2ccccc2)C5)cc1`: the growth inhibition is -13.1% in test [1]; -5.45% in test [2]; -6.7% in test [3]; -21.6% in test [4]; 2.05% in test [5]; -17.7% in test [6].
For `CC(C)OP(=O)(OC(C)C)/C(F)=N/Nc1ccc([N+](=O)[O-])cc1`, the growth inhibition in test [1] is 36%; in test [2] it was 11.3%; in test [3], 23.1%; in test [4], -3.85%; in test [5] it was -6.15%; in test [6] it was 6.25%.
As for `COc1ccc2c(c1)CN(Cc1ccccc1)CO2`, the growth inhibition in test [1] was 3.85%; in test [2] it was -3.4%; in test [3], 6%; in test [4], -17.4%; in test [5], 13%; in test [6], 11.7%.
